Data on 5 compounds can be found in PubChem BioAssay.

Calls of active or inactive are those of the source.

Assay [1] is described as follows: small molecules captured by biotinylated probe aFSTL3 – biochemical, small-molecule microarray, fluorescence 635/667, stem cell growth factor project, primary screen (AID 1064).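 Also: measures binding of the biotinylated anti-FSTL3 antibody to printed compounds.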 The note with it: higher = more signal.
Assay [2] in a line: binders from COS7 lysate, DM2A8 probe, primary screen, torsin A project, cell lysate, small-molecule microarray, fluorescence 635/667 (AID 1065). The note with it: higher = more signal, COS7 lysate expressing mutant human TOR1A.
The nature of assay [3]: small molecules captured by biotinylated probe aFGF2 – biochemical, small-molecule microarray, fluorescence 635/667, stem cell growth factor project, primary screen (AID 1067).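 Also: measures binding of biotinylated aFGF2 protein to printed compounds on slides; z-score merges feature fluorescence and signal-to-noise across triplicate slides.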 The conditions noted are these: higher = more signal.
A short description of assay [4]: small molecules captured by biotinylated probe aFGF10 – biochemical, small-molecule microarray, fluorescence 635/667, stem cell growth factor project, primary screen (AID 1071).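 Also: score merges 667 nm spot intensity and signal to noise from triplicate slides.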 The conditions noted are these: higher = more signal.
For assay [5], the target named is Neurogenic locus notch homolog protein 2 (Homo sapiens) (UniProt Q04721). Briefly: small molecules binding Notch2 protein – biochemical, small-molecule microarray, 635 nm fluorescence, stem cell growth factors, primary screen (AID 1073). The note with it: higher = more signal.
Neurogenic locus notch homolog protein 2 (Homo sapiens), sequence (Q04721 whole entry, looked up, canonical isoform): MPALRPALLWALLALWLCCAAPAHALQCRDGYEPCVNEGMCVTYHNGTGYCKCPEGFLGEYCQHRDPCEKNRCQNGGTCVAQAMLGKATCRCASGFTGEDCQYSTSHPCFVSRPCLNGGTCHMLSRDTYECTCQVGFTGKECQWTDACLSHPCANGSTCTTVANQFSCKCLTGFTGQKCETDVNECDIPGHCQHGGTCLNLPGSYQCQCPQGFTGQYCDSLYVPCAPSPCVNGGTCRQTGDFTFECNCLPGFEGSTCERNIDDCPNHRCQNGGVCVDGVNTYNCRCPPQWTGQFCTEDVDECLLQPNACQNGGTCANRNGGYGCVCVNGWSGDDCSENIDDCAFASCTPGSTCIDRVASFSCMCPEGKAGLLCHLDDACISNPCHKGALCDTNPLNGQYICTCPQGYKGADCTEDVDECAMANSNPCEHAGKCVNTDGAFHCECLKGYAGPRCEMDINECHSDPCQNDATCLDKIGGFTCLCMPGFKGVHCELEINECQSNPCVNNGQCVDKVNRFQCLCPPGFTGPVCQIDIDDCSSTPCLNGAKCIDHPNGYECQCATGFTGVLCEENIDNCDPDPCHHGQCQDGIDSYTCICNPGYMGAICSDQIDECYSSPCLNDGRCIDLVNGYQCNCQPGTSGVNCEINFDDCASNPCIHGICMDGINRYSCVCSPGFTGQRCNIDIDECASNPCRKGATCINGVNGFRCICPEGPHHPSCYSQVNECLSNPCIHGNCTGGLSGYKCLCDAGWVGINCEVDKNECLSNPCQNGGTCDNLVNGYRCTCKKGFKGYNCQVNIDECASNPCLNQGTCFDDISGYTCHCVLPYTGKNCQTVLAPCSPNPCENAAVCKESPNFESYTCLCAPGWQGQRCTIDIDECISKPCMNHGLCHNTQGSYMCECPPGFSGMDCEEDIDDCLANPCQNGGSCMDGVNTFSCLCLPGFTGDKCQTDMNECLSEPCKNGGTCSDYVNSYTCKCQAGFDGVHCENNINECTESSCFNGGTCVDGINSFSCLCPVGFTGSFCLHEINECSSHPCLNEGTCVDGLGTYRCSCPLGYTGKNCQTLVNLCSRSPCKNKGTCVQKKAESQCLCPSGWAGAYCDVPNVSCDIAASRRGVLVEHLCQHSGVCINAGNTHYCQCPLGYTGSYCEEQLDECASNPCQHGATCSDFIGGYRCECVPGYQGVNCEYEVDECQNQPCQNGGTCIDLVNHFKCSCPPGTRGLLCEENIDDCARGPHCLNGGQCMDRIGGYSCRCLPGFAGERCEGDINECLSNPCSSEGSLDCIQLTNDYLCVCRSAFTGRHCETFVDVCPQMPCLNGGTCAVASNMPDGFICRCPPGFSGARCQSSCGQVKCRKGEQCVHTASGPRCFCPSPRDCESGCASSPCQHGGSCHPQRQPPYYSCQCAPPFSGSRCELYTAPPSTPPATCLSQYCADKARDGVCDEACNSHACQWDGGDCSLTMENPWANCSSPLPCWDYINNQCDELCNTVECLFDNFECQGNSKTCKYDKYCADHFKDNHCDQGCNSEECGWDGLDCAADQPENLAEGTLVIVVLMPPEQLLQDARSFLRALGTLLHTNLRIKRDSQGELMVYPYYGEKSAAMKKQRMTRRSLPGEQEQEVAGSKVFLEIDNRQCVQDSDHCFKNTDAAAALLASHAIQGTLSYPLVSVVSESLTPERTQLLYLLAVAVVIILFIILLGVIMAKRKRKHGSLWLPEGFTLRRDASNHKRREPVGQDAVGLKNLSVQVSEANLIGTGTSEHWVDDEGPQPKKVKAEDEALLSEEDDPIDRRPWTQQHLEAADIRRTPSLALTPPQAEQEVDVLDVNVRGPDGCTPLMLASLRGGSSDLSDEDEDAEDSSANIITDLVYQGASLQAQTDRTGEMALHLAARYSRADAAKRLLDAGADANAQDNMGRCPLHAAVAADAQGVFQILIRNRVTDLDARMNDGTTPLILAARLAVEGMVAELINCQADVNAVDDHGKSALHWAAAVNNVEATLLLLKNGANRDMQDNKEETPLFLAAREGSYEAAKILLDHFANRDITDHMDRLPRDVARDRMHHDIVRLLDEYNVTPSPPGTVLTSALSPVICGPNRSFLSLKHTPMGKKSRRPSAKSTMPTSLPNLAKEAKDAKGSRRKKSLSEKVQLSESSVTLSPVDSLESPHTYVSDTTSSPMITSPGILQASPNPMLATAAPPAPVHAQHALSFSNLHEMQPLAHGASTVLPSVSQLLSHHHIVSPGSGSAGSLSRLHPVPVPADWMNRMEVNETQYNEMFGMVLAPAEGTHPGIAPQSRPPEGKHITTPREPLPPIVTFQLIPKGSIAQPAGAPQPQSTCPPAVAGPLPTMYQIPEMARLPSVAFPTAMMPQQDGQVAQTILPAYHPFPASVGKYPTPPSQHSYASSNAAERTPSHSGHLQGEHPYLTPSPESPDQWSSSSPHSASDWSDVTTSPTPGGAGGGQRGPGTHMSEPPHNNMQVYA
Assay [6] concerns the target Pro-neuregulin-1, membrane-bound isoform (Homo sapiens) (UniProt Q02297). The assay can be described thus: small molecules binding neuregulin-1 protein – biochemical, small-molecule microarray, fluorescence 635/667, psychiatric disease protein project, primary screen (AID 1075).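 Also: score combines 667 nm spot fluorescence with signal to noise.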 The conditions noted are these: NRG1 binding, 635 nm fluorescence, higher = more signal.
Assay [7] relates to Neuregulin-1 EGF-like domain. Briefly: small molecules binding NRG1 EGF domain – biochemical, small-molecule microarray, 635 nm fluorescence, primary screen (AID 1081).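 Also: binding of the protein to compounds printed on small-molecule microarray slides.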 The note with it: higher = more signal.
A short description of assay [8]: FRG1 expression reporter modulators in myotubes – cell-based, C2C12 myotubes, firefly/Renilla luciferase, luminescence, FRG1 inhibition for FSHD, primary screen (AID 1084). The note with it: FRG1 promoter luciferase, higher = more signal, called active from +8 up or from −8 down.
The nature of assay [9]: small molecules captured by biotinylated probe aFST – biochemical, small-molecule microarray, fluorescence 635/667, stem cell growth factor project, primary screen (AID 1086).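 Also: score merges 667 nm fluorescence with signal-to-noise of each printed compound spot.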 The conditions noted are these: higher = more signal.
A short description of assay [10]: binders of probe aHhip on microarray, primary screen, stem cell growth factor project, biochemical, small-molecule microarray, fluorescence 635/667 (AID 1087).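 Also: score merges spot fluorescence at 667nm with spot signal to noise ratio.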 The note with it: higher = more signal.
Assay [11] relates to PRMT1 (protein arginine N-methyltransferase 1). Briefly: small molecules binding arginine methyltransferase PRMT1 – biochemical, small-molecule microarray, 635 nm fluorescence, primary screen (AID 1088).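 Also: binding of Prmt1 protein to compounds spotted on small-molecule microarray slides.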 The conditions noted are these: higher = more signal.
A short description of assay [12]: growth effects on S. cerevisiae YJM789 – YJM789 clinical isolate, OD600, 24 h, basal, primary screen (AID 1089).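 Also: growth of clinical yeast isolate S. cerevisiae YJM 789 seeded 1000 cells per well; test concentration not given here.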 The note with it: higher = more signal, called active from +8 up or from −8 down.
Assay [13] in a line: S. pombe growth modifiers, basal conditions – strain 972, OD600, 24 h, no modulator, primary screen (AID 1090).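 Also: basal condition with compound alone and no growth modifier present; test concentration not given here.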 The conditions noted are these: S. pombe 972 growth, higher = more signal, called active from +8 up or from −8 down.
The nature of assay [14]: budding yeast growth modifiers under rapamycin – strain BY4716, OD600, 96 h, primary screen (AID 1091). Also: test concentration not given here. The note with it: S. cerevisiae BY4716 + rapamycin, higher = more signal, called active from +8 up or from −8 down.
The target in assay [15] is Torsin-1A-interacting protein 2 (Homo sapiens) (UniProt Q8NFQ8). The assay can be described thus: small molecules binding lysate-expressed LULL1 – cell lysate, human LULL1 lysate, 635/667 nm fluorescence, primary screen (AID 1092).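 Also: probe is lysate of COS7 cells overexpressing human LULL1; score merges per-feature 667 nm fluorescence with signal-to-noise.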 The conditions noted are these: small-molecule microarray, hLULL1 lysate binding, 635 nm fluorescence; higher = more signal.
Assay [16] can be described thus: optical density change of DRC41 E. coli – strain DRC41, OD650, 24 h, E. coli filamentation project, primary screen (AID 1093).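 Also: MC1000 strain lacking acrAB efflux and sulA so SOS filamentation is blocked; test concentration not given here.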 The conditions noted are these: E. coli DRC41 growth, higher = more signal, called active from +8 up or from −8 down.
Assay [17] can be described thus: probe aLefty2 binding to arrayed compounds – biochemical, biotinylated probe, 635/667 nm fluorescence, primary screen (AID 1094).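 Also: score merges spot fluorescence near 667 nm with spot signal-to-noise ratio.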 The conditions noted are these: small-molecule microarray, higher = more signal.
Assay [18] relates to Noggin (protein binding on small-molecule microarray). Briefly: small molecules binding Noggin protein – biochemical, 635/667 nm fluorescence, primary screen (AID 1095).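 Also: score merges 667 nm feature fluorescence with signal to noise over triplicate slides.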 The conditions noted are these: 635 nm fluorescence, higher = more signal.
Assay [19] concerns the target Neurogenic locus notch homolog protein 3 (Homo sapiens) (UniProt Q9UM47). The assay can be described thus: small molecules binding NOTCH3 protein – biochemical, 635/667 nm fluorescence, primary screen (AID 1096). The note with it: small-molecule microarray, 635 nm fluorescence, higher = more signal.
Assay [20] in a line: probe aEGFR binding to arrayed compounds – biochemical, biotinylated probe, 635/667 nm fluorescence, primary screen (AID 1097).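 Also: probe is a biotinylated anti-EGFR antibody binding compounds printed on slides; score combines fluorescence near 667 nm and signal to noise of each spot.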 The conditions noted are these: small-molecule microarray, higher = more signal.

Neurogenic locus notch homolog protein 3 (Homo sapiens), sequence (Q9UM47 whole entry, looked up): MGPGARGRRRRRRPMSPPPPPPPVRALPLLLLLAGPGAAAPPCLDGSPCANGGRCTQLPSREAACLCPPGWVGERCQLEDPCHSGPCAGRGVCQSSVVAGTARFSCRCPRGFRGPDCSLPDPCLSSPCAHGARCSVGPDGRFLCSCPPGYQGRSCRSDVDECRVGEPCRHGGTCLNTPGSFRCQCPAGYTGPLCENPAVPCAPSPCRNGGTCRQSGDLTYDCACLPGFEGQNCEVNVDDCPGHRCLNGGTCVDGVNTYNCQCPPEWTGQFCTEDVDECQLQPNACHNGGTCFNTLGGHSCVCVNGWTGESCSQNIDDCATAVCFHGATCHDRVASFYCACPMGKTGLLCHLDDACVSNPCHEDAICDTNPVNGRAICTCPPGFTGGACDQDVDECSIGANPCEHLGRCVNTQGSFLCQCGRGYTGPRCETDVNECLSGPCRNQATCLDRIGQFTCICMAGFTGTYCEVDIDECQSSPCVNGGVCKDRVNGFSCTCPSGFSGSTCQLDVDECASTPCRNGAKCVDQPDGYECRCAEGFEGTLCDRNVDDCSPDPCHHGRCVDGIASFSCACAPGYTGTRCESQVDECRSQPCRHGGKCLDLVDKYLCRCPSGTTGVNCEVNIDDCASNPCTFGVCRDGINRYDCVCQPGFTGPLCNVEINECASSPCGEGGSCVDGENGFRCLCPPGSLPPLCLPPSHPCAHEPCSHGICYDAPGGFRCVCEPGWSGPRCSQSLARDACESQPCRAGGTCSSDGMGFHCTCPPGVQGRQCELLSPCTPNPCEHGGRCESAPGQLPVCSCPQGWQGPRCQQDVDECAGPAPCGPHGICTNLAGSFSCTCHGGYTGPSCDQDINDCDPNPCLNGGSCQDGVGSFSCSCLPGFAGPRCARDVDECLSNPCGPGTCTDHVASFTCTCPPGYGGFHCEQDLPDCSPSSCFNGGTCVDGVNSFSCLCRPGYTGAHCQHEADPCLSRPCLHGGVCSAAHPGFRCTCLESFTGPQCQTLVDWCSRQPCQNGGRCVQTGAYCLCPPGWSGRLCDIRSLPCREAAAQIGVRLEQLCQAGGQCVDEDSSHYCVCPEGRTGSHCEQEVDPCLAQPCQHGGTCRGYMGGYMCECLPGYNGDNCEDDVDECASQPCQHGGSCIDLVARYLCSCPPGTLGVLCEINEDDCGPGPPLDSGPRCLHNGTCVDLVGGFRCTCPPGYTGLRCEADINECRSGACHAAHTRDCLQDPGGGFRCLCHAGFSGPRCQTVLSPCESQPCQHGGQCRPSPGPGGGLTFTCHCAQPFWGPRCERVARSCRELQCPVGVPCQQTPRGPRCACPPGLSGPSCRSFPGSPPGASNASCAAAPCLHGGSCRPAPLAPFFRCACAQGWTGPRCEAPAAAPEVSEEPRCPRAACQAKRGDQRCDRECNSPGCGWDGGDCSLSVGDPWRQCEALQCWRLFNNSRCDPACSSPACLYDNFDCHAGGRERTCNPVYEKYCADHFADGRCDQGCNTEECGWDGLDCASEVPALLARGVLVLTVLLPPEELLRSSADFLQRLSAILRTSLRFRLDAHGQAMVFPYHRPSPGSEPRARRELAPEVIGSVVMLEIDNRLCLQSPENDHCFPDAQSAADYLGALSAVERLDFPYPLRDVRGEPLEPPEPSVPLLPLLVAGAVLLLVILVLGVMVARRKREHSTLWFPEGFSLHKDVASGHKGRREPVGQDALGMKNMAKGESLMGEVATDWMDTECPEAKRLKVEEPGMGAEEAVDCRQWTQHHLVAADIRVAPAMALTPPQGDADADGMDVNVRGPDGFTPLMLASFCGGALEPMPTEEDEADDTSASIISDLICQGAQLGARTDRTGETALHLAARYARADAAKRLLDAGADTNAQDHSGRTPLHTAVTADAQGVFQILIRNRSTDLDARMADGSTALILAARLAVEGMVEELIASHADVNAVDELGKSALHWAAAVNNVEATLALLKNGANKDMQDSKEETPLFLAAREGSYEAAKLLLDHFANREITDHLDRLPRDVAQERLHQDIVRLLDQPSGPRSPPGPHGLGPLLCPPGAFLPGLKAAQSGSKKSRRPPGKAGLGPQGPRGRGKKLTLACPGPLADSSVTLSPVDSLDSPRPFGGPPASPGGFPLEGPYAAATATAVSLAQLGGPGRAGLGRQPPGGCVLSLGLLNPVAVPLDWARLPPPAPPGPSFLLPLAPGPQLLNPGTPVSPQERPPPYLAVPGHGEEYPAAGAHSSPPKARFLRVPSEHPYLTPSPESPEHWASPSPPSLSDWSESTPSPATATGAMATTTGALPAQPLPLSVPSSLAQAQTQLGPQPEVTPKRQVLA

For `Cn1c2c(c3ccccc31)C(=O)C1NC2C=CC1(C)C(=O)OCc1ccccc1` (stereo not given), the composite z-score is 1.03 in [1]; 0.979 in [2]; -0.176 in assay [3]; -1.31 in [4]; -1.15 in assay [5]; 1.06 in [6]. Further, the composite z-score in assay [7] is 0.467; in assay [9], -0.478; in assay [10], -0.0645; in [11], 0.417; in [15] it was 3.1; in [17], -0.0097. The composite z-score in assay [18] was -2.04; in assay [19], -0.258; in assay [20], -0.264. Further, the z-score in [8] is -1.52 (inactive); in assay [12], -0.566 (inactive); in [13], 0.35 (inactive); in [14], -0.233 (inactive); in [16], -1.01 (inactive).

With `CC(C)NC(=O)[C@@]1(c2ccc([N+](=O)[O-])cc2)CC(=O)N(C(C)C)[C@@H]1c1ccc(CO)cc1`, the composite z-score in assay [1] is 1.12; in assay [2], -0.0946; in assay [3], -0.134; in [4], -0.218; in assay [5], -0.999; in assay [6], -0.524. The composite z-score in assay [7] is 0.697; in assay [9] it was -1.08; in assay [10], -0.256; in assay [11], 0.859; in assay [15], 2.61; in assay [17], 0.0945. Also, the composite z-score was -1.14 in assay [18], -0.323 in [19] and -0.253 in assay [20]. The z-score in assay [8] is -0.31 (inactive); in assay [12], -2.06 (inactive); in assay [13], -0.476 (inactive); in [14], -0.692 (inactive); in [16], 1.26 (inactive).

Regarding `Cc1ccc(S[C@]2(C(=O)NCC(C)C)CC(=O)N(Cc3ccccc3)[C@@H]2c2ccc(CO)cc2)cc1`, the composite z-score in assay [1] was 0.148; in assay [2] it was -0.674; in [3], -0.076; in [4], 0.146; in assay [5] it was -0.967; in [6], -0.431. Further, the composite z-score is 0.221 in assay [7]; 0.161 in [9]; -0.226 in [10]; 0.744 in [11]; 1.86 in assay [15]; 0.189 in [17]. The composite z-score is -0.779 in assay [18], -0.331 in assay [19] and -0.236 in [20]. Also, the z-score in assay [8] is -3.05 (inactive); in [12], -1.14 (inactive); in assay [13], -1.14 (inactive); in assay [14] it was -0.256 (inactive); in [16] it was -0.579 (inactive).

In the case of `[N-]=[N+]=NCc1ccccc1C[C@]1(C(=O)NCC(O)CO)COC(c2ccc(OCCCO)cc2)=N1` (stereo not given in full), the composite z-score in assay [1] was 1.11; in assay [2], 2.19; in assay [3] it was -0.033; in [4], -0.329; in [5], 0.7; in assay [6], 1. In addition, the composite z-score was 0.691 in [7]; 1.1 in [9]; -0.318 in assay [10]; 0.638 in assay [11]; 2.54 in assay [15]; 0.841 in assay [17]. The composite z-score is -0.185 in [18], -0.172 in [19] and 0.204 in assay [20]. Also, the z-score in assay [8] was -1.03 (inactive); in assay [12], -0.319 (inactive); in assay [13], -3.05 (inactive); in [14] it was 0.113 (inactive); in [16] it was 1.34 (inactive).

For the compound `C=C(C(=O)CC[C@@H](OC(C)=O)c1ccc(OCCO)cc1)C(C)C`, the composite z-score in assay [1] was 0.0823; in assay [2] it was 0.366; in [3], -0.0676; in assay [4], 0.853; in [5], 0.146; in assay [6] it was 0.845. The composite z-score in assay [7] was 1.19; in [9] it was -0.193; in [10], -0.287; in assay [11], 0.387; in assay [15], 1.45; in assay [17], -0.114. Moreover, the composite z-score in [18] is -0.053; in assay [19], -0.054; in assay [20] it was 0.0073. The z-score in assay [8] is 2.4 (inactive); in [12], -1.33 (inactive); in [13], -1.38 (inactive); in [14], -0.423 (inactive); in assay [16] it was 0.278 (inactive).
